About 83,000 compounds went through this panel and 20% of them were active in at least one assay; those are over-represented in the sample as a whole.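 Interpretation: 100, growth as untreated; towards 0, rising growth inhibition; 0, no net growth; 0 to -100, cell death. Compounds scoring below 10 were considered active.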 Values without a mark were called inactive. The source made the active and inactive calls.

Test systems include HCT-15 colon; SNB-75 CNS; SNB-19 CNS; U251 CNS; SK-MEL-5 melanoma; UACC-62 melanoma; LOX IMVI melanoma; SK-MEL-28 melanoma; PC-3 prostate.
Assay in all cases: NCI-60 one-dose screen, 48 h (100 = growth as untreated, 0 = no growth, -100 = all killed)
What all share (conditions): 10 µM unless noted

Consider `O=C(O)c1ccccc1Oc1cc(-c2ccco2)nc(OCCBr)n1`, for which the growth with HCT-15 colon is 104%; in the assay with SNB-75 CNS, 99.7%; in the assay with SNB-19 CNS it was 98.6%; in the assay on U251 CNS it was 98.3%; with SK-MEL-5 melanoma, 110%; in the assay with UACC-62 melanoma, 94.9%. The growth was 107% in the assay on LOX IMVI melanoma and 119% with SK-MEL-28 melanoma.
As for `C(=C\c1ccccc1)/CN1CCN(C(c2ccccc2)c2ccccc2)CC1`, the growth was 80.9% with HCT-15 colon; 85.4% in the assay with SNB-75 CNS; 96.3% in the assay on SNB-19 CNS; 77.5% in the assay on PC-3 prostate; 95.5% with SK-MEL-5 melanoma; 96.9% in the assay on UACC-62 melanoma. In addition, the growth with LOX IMVI melanoma was 99.7%; with SK-MEL-28 melanoma, 91.9%.
For the compound `O=C(CCCCCCC(=O)Nc1ccc2c(c1)/C(=C/c1ccc[nH]1)C(=O)N2)NO`, the growth in the assay on HCT-15 colon is 41.5%; with SNB-75 CNS, 53%; with SNB-19 CNS it was 16.3%; in the assay on U251 CNS, -9.13% (active); in the assay with SK-MEL-5 melanoma it was -75% (active); in the assay on LOX IMVI melanoma, -69.8% (active). In addition, in the assay on SK-MEL-28 melanoma, the growth was 14.6%.
As for `CC1=CN2C(=NC3=C(CCCC/C3=C\c3ccccc3)C2c2ccccc2)S1` (stereo not given), the growth is 94.8% with HCT-15 colon; 82.5% with SNB-75 CNS; 96.5% in the assay with U251 CNS; 99.2% in the assay with PC-3 prostate; 83.8% in the assay with UACC-62 melanoma; 97.5% in the assay on LOX IMVI melanoma. The growth in the assay with SK-MEL-28 melanoma was 107%.
In the case of `COC(=O)/C=C1/CCC2C3CCC4=CC(=O)C(Br)CC4(C)C3C(=O)CC12C` (stereo not given), the growth in the assay with HCT-15 colon is 66.6%; in the assay with SNB-75 CNS, 70.8%; in the assay on SNB-19 CNS, 78.9%; in the assay on PC-3 prostate, 53.5%; with UACC-62 melanoma it was 73.5%; in the assay with LOX IMVI melanoma, 38.2%. In addition, in the assay on SK-MEL-28 melanoma, the growth was 94.5%.
`N#Cc1ccc(C(F)(F)F)nc1N1CCC(C(=O)Nc2ccc(Cl)cc2)CC1`: the growth in the assay on HCT-15 colon was 43.9%; in the assay with SNB-75 CNS it was 105%; with U251 CNS, 65.3%; in the assay with PC-3 prostate, 51%; with UACC-62 melanoma, 84.8%; in the assay with LOX IMVI melanoma it was 43.7%. For the same compound, in the assay on SK-MEL-28 melanoma, the growth is 87.2%.
On to `Cc1ccc(S(=O)(=O)N2CCc3ccc(O)c4c3C2Cc2cc(Cl)ccc2-4)cc1` (stereo not given), for which the growth in the assay on HCT-15 colon was 48.4%; in the assay on SNB-75 CNS, 48.7%; with SNB-19 CNS, 83.9%; with U251 CNS, 30.2%; in the assay on PC-3 prostate, 65.7%; with SK-MEL-5 melanoma, 52.8%. The growth is 57% in the assay with UACC-62 melanoma, 68.9% with LOX IMVI melanoma and 56.6% in the assay on SK-MEL-28 melanoma.
For `CCCCOC(=O)C1OC(Oc2ccc3c(C)cc(=O)oc3c2)[C@@H](OC(C)=O)C(OC(C)=O)C1OC(C)=O` (stereo not given in full), the growth is 99.2% in the assay with HCT-15 colon; 86.3% in the assay with SNB-75 CNS; 99.1% with SNB-19 CNS; 100% in the assay with U251 CNS; 104% in the assay on PC-3 prostate; 97% with UACC-62 melanoma. Further, the growth is 94.5% with LOX IMVI melanoma and 108% with SK-MEL-28 melanoma.
As for `O=C(CCc1nnc2sc(/C=C\c3ccccc3)nn12)c1nc2ccccc2[nH]1`, the growth in the assay on HCT-15 colon was 99.6%; in the assay with SNB-75 CNS, 87.9%; in the assay with SNB-19 CNS, 110%; with U251 CNS, 89.1%; with PC-3 prostate, 77.1%; in the assay with UACC-62 melanoma it was 103%. Moreover, the figures for the growth in the assay on LOX IMVI melanoma and in the assay with SK-MEL-28 melanoma were 75.3% and 93.3%, respectively.
With `O=C(Nc1nc2ccccc2[nH]1)C(=O)Nc1nc2ccccc2[nH]1`, the growth in the assay on HCT-15 colon is 86.2%; in the assay on SNB-75 CNS, 93.4%; in the assay with SNB-19 CNS, 101%; in the assay with U251 CNS, 96.5%; in the assay with PC-3 prostate it was 85.7%; with SK-MEL-5 melanoma, 99.2%. Also, the growth is 97.5% in the assay on UACC-62 melanoma, 93.5% with LOX IMVI melanoma and 107% in the assay with SK-MEL-28 melanoma.
For `NC(=O)c1cc(I)ccc1NC(=O)COc1ccccc1`, the growth with HCT-15 colon was 20.1%; in the assay on SNB-75 CNS, 30.8%; in the assay on SNB-19 CNS, 43.1%; with U251 CNS it was 13.5%; in the assay on PC-3 prostate, 43.4%; with UACC-62 melanoma, 46%. Besides, the growth was 52.1% in the assay with LOX IMVI melanoma and 57.7% with SK-MEL-28 melanoma.
On to `COc1ccc(/C=N/NC(=O)c2cnn(CC(O)Cc3ccccc3)c2N)cc1OC1CCCC1` (stereo not given), for which the growth is 77.6% with HCT-15 colon; 74.2% with SNB-75 CNS; 92.3% in the assay on SNB-19 CNS; 85.6% in the assay on U251 CNS; 69.9% in the assay with PC-3 prostate; 62.7% in the assay with SK-MEL-5 melanoma. Besides, the growth in the assay on UACC-62 melanoma is 82.8%; in the assay with LOX IMVI melanoma it was 82.4%; in the assay on SK-MEL-28 melanoma it was 107%.
Turning to `O=C1c2c(c3c4cc(Br)ccc4[nH]c3c3ccc4ccccc4c23)C(=O)N1O`, the growth was 85.4% in the assay with HCT-15 colon; 79.8% in the assay on SNB-75 CNS; 85.1% in the assay on SNB-19 CNS; 68.5% in the assay with U251 CNS; 79% in the assay on PC-3 prostate; 96.7% in the assay with SK-MEL-5 melanoma. Moreover, the growth with UACC-62 melanoma is 59.9%; in the assay on LOX IMVI melanoma it was 67.8%; with SK-MEL-28 melanoma, 106%.
With `CC[Si](CC)(CC)OC1[C@@H](O[Si](CC)(CC)CC)[C@@H](CNC(=O)NC)O[C@H]1n1cnc2c(NC(=O)Nc3ccccc3)ncnc21` (stereo not given in full), the growth with HCT-15 colon was 86.2%; in the assay with SNB-75 CNS it was 78.1%; in the assay on U251 CNS, 82.8%; in the assay on PC-3 prostate, 11.2%; with SK-MEL-5 melanoma it was 95.1%; with UACC-62 melanoma it was 73%. Moreover, the growth with LOX IMVI melanoma was 93.7%; in the assay with SK-MEL-28 melanoma it was 104%.
As to `Nc1nc(N)c(C=Nc2ccc(Br)cc2)c(Nc2ccc(Br)cc2)n1`, the growth with HCT-15 colon was 88.5%; with SNB-75 CNS it was 91.3%; in the assay on SNB-19 CNS it was 99.8%; with U251 CNS, 95.1%; in the assay on SK-MEL-5 melanoma it was 108%; in the assay with UACC-62 melanoma, 87%. For the same compound, the values for the growth in the assay on LOX IMVI melanoma and in the assay on SK-MEL-28 melanoma were 81% and 106%, respectively.

Source of the values: PubChem BioAssay (NCI).
